From PubChem BioAssay (NCATS)
Inconclusive results are not listed. Activity calls are given as the source filed them. Unless noted, the call rests on the fitted dose curve; in most records, active means well fitted curve in the direction sought with a large enough effect; inconclusive means small, poorly fitted or top-dose-only effect, or another doubt; inactive means no such curve, though single readings can be large; an effect the other way counts as inactive or inconclusive.

Tests used:
[1] = qHTS drug screen for cell cycle checkpoint inhibitors in PARPi-resistant BRCA-mutant ovarian cancer cell lines. (AID 1963452; calls by dose curve); details: PEO1/OlaR viability, CellTiter-Glo luminescence, 96 h, stronger effect = lower value
Outline: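 PEO1, PEO4 and PEO1/OlaR ovarian cancer cells, 600 per well, exposed 96 h at 37C to a dilution series. Viability read by CellTiter-Glo luminescence, normalized to DMSO and empty wells; activity summarized as Z-AUC.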

[2] = qHTS profiling for inhibitors of Plasmodium falciparum proliferation (AID 504749); further: potency means the concentration at half of the fitted maximal effect;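 on activity, negative = inhibition: 0% = DMSO vehicle and full inhibition = artemisinin control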; on all read-outs here: nearly all actives have a fitted effect of over 60% in size; details: P. falciparum in erythrocytes, SYBR Green DNA, 72 h; for activity, negative = inhibition: at 28.7 µM (top of the series)
Outline: (§1)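 P. falciparum-infected erythrocytes (0.3% parasitemia, 2.5% hematocrit) incubated with compound 72 h at 37 C, 5% CO2. Parasite DNA detected by SYBR Green after lysis, overnight at room temperature; normalised to 0.29 uM artemisinin and DMSO.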

3D7 = experiment: as above; details: P. falciparum in erythrocytes, SYBR Green DNA, 72 h; series mostly up to 28.7 µM
Outline: as §1

7G8 = experiment: as above; details: P. falciparum in erythrocytes, SYBR Green DNA, 72 h; series mostly up to 28.7 µM
Outline: as §1

AA1029 = experiment: as above; details: P. falciparum in erythrocytes, SYBR Green DNA, 72 h; series mostly up to 28.7 µM
Outline: as §1

AS120 = experiment: as above; details: P. falciparum in erythrocytes, SYBR Green DNA, 72 h; series mostly up to 28.7 µM
Outline: as §1

ATS189 = experiment: as above; details: P. falciparum in erythrocytes, SYBR Green DNA, 72 h; series mostly up to 28.7 µM
Outline: as §1

ATS95 = experiment: as above; details: P. falciparum in erythrocytes, SYBR Green DNA, 72 h; series mostly up to 28.7 µM
Outline: as §1

C2A = experiment: as above; details: P. falciparum in erythrocytes, SYBR Green DNA, 72 h; series mostly up to 28.7 µM
Outline: as §1

CP185 = experiment: as above; details: P. falciparum in erythrocytes, SYBR Green DNA, 72 h; series mostly up to 28.7 µM
Outline: as §1

CP191 = experiment: as above; details: P. falciparum in erythrocytes, SYBR Green DNA, 72 h; series mostly up to 28.7 µM
Outline: as §1

CP192 = experiment: as above; details: P. falciparum in erythrocytes, SYBR Green DNA, 72 h; series mostly up to 28.7 µM
Outline: as §1

CP194 = experiment: as above; details: P. falciparum in erythrocytes, SYBR Green DNA, 72 h; series mostly up to 28.7 µM
Outline: as §1

CP201 = experiment: as above; details: P. falciparum in erythrocytes, SYBR Green DNA, 72 h; series mostly up to 28.7 µM
Outline: as §1

CP203 = experiment: as above; details: P. falciparum in erythrocytes, SYBR Green DNA, 72 h; series mostly up to 28.7 µM
Outline: as §1

[3] = qHTS Counterscreen for compound interference against the NCATS DSHEA and TCM libraries (AID 1919978); details: firefly luciferase detection reagent interference, luminescence;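 further: compounds preincubated with 1 µM D-luciferin or buffer before detection reagent; % of control where 0% means no effect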
Outline: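 Firefly luciferase detection reagent was added after compounds (19.5 nM–39.8 uM final) had been incubated 15 min at room temperature with 1 uM D-luciferin or with 100 mM phosphate buffer alone. Luminescence was read after 30 min at room temperature.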

[4] = Dual reporter qHTS for agonist of Pregnane X Receptor (hPXR) against the NCATS DSHEA and TCM libraries: Fluorescence readout (AID 1920058); details: PXR dual reporter cells; series mostly up to 40 µM; further: 0% is about no effect
Outline: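 hPXR-Luc HepG2 cells, 2000/well in charcoal-stripped serum, attached 5 h, dosed for ~24 h at 37 °C. Fluorescence read is CellTiter-Fluor viability (Ex/Em 405/540 nm); rifampicin positive, tetraoctyl ammonium bromide (92 µM) cytotoxicity controls.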

[5] = target: Nuclear receptor subfamily 1 group I member 2 (Homo sapiens) (UniProt O75469); experiment: Dual reporter qHTS for agonist of Pregnane X Receptor (hPXR) against the NCATS DSHEA and TCM libraries: Luminescence readout (AID 1920059); details: hPXR dual reporter cells, luciferase luminescence agonist; series mostly up to 40 µM; further: 0% is about no effect
Outline: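 hPXR-Luc HepG2 cells, 2000/well in 5% charcoal-stripped FBS medium, attached 5 h, then exposed 24 h at 37C to compounds. Viability by CellTiter-Fluor, then luciferase luminescence with ONE-Glo.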

[6] = target: Nuclear receptor subfamily 1 group I member 2 (Homo sapiens) (UniProt O75469); experiment: Dual reporter qHTS for antagonist of Pregnane X Receptor (hPXR) against the NCATS DSHEA and TCM libraries: Luminescence Readout (AID 1920060); details: hPXR dual reporter cells, luciferase luminescence, antagonist mode; series mostly up to 40 µM; further: 0% is about no effect
Outline: (§2)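 Rifampicin-stimulated (2 uM final) hPXR-luciferase HepG2 cells were treated for 24 h with DSNP/TCM substances. Viability came from CellTiter-Fluor fluorescence, reporter activity from ONE-Glo luminescence.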

[7] = Dual reporter qHTS for antagonist of Pregnane X Receptor (hPXR) against the NCATS DSHEA and TCM libraries: Fluorescence Readout (AID 1920061); details: PXR dual reporter cells, antagonist mode; series mostly up to 40 µM; further: 0% is about no effect
Outline: as §2

[8] = measured here: PEO1 parental Z-AUC

Chain of Nuclear receptor subfamily 1 group I member 2 (Homo sapiens) (O75469 whole entry, looked up): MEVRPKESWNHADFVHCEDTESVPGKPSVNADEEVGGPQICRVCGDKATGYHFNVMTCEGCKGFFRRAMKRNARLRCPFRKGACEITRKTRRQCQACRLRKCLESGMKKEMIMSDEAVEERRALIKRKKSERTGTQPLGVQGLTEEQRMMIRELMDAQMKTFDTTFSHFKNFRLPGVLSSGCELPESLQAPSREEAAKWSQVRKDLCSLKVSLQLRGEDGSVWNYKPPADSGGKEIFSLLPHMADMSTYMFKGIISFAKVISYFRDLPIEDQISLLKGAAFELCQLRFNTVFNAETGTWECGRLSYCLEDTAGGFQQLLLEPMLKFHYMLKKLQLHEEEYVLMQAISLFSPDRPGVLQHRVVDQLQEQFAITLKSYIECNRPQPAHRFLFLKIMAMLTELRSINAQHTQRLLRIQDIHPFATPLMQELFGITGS

O=C1NC(=O)/C(=C/c2ccc3c(c2)OC(F)(F)O3)S1
Z-AUC [1]: -0.958 (inactive) | Z-AUC [1, 8]: -0.173 | Z-AUC ([1]; measured here: PEO4 Z-AUC): -0.926

CCCCCCCCCCCCCCCC[n+]1ccccc1
Potency ([2]; parasite line A): 6.31 µM (active) | Potency ([2]; parasite line B): 6.31 µM (active) | Potency (3D7): 4.47 µM (active) | Potency (7G8): 5.01 µM (active) | Potency (AA1029): 5.01 µM (active) | Potency (AS120): 7.94 µM (active) | Potency (ATS189): 6.31 µM (active) | Potency (ATS95): 7.94 µM (active) | Potency (C2A): 4.47 µM (active) | Potency (CP185): 7.94 µM (active) | Potency (CP191): 4.47 µM (active) | Potency (CP192): 7.57 µM (active) | Potency (CP194): 6.75 µM (active) | Potency (CP201): 7.57 µM (active) | Potency (CP203): 9.53 µM (active)

CN1CCCN(C(c2ccccc2)c2ccc(Cl)cc2)CC1 (stereo unspecified)
Potency (7G8): 8.91 µM (active) | Potency (AA1029): 7.94 µM (active) | Potency (AS120): 11.2 µM (active) | Potency (ATS189): 10 µM (active) | Potency (ATS95): 11.2 µM (active) | Potency (C2A): 11.2 µM (active) | Potency (CP191): 10 µM (active)

CC(C)N(CCC(=O)c1ccc2ccccc2c1)Cc1ccccc1
Z-AUC [1]: -1.4 (inactive) | Z-AUC [1, 8]: -0.867 | Z-AUC ([1]; measured here: PEO4 Z-AUC): -0.853

O=[N+]([O-])c1cncn1CCN1CCOCC1
Z-AUC [1]: 1.32 (inactive) | Z-AUC [1, 8]: 1.34 | Z-AUC ([1]; measured here: PEO4 Z-AUC): 1.02

O=C(O)[C@H](O)[C@@H](O)[C@H](O[C@@H]1O[C@H](CO)[C@H](O)[C@H](O)[C@H]1O)[C@H](O)CO
Z-AUC [1]: 0.899 (inactive) | Z-AUC [1, 8]: 1.15 | Z-AUC ([1]; measured here: PEO4 Z-AUC): 1.21

CN1CCC(Nc2ncc3ncnc(Nc4ccc(F)c(Cl)c4)c3n2)CC1
Potency ([2]; parasite line A): 8.91 µM (active) | Potency ([2]; parasite line B): 10 µM (active) | Potency (7G8): 2.51 µM (active) | Potency (AA1029): 10 µM (active) | Potency (C2A): 11.2 µM (active)

CCCCCCCCCCCCCC[N+](C)(C)C
Potency ([2]; parasite line A): 5.01 µM (active) | Potency ([2]; parasite line B): 7.08 µM (active) | Potency (3D7): 3.98 µM (active) | Potency (7G8): 2.24 µM (active) | Potency (AA1029): 4.47 µM (active) | Potency (AS120): 5.62 µM (active) | Potency (ATS189): 5.62 µM (active) | Potency (ATS95): 7.08 µM (active) | Potency (C2A): 3.98 µM (active) | Potency (CP185): 5.62 µM (active) | Potency (CP191): 4.47 µM (active) | Potency (CP192): 6.01 µM (active) | Potency (CP194): 6.75 µM (active) | Potency (CP201): 12 µM (active) | Potency (CP203): 6.75 µM (active)

CC(NCCC(c1ccccc1)c1ccccc1)c1ccccc1 (stereo unspecified)
Potency (7G8): 2.24 µM (active) | Potency (AA1029): 12.6 µM (active) | Potency (AS120): 11.2 µM (active) | Potency (ATS95): 11.2 µM (active) | Potency (C2A): 10 µM (active) | Potency (CP185): 8.91 µM (active) | Potency (CP191): 10 µM (active) | Potency (CP194): 15.1 µM (active)

O=C(O)CCCC[C@@H]1SC[C@@H]2NC(=O)N[C@@H]21
max response [3]: 3.76% (inactive) | outcome [4]: inactive | outcome [5]: inactive | outcome [6]: inactive | outcome [7]: inactive

C[N+](C)(C)CCO
max response [3]: 2.09% (inactive) | outcome [4]: inactive | outcome [5]: inactive | outcome [6]: inactive | outcome [7]: inactive

Nc1ncnc2nc[nH]c12
activity, negative = inhibition ([2]; parasite line A): -12.9% (inactive) | activity, negative = inhibition ([2]; parasite line B): -6.26% (inactive) | Potency (3D7): inactive | Potency (7G8): inactive | Potency (AA1029): inactive | Potency (AS120): inactive | Potency (ATS189): inactive | Potency (ATS95): inactive | Potency (C2A): inactive | Potency (CP185): inactive | Potency (CP191): inactive | Potency (CP192): inactive | Potency (CP194): inactive | Potency (CP201): inactive | Potency (CP203): inactive

Nc1c2ccccc2nc2ccccc12
Potency ([2]; parasite line A): 7.94 µM (active) | Potency ([2]; parasite line B): 11.2 µM (active) | Potency (7G8): 3.16 µM (active) | Potency (AA1029): 7.08 µM (active) | Potency (AS120): 12.6 µM (active) | Potency (ATS189): 7.08 µM (active) | Potency (ATS95): 11.2 µM (active) | Potency (CP185): 8.91 µM (active) | Potency (CP191): 11.2 µM (active) | Potency (CP192): 12 µM (active)

C[C@H]1C[C@@H]2[C@H]([C@@H](O)C[C@@]3(C)[C@H]2CC[C@]3(O)C(=O)CO)[C@@]2(C)C=CC(=O)C=C12
Z-AUC [1]: -1.46 (inactive) | Z-AUC [1, 8]: -0.672 | Z-AUC ([1]; measured here: PEO4 Z-AUC): -1.34

CCCCCCCCCCCCCCCC[N+](C)(C)Cc1ccccc1
Potency ([2]; parasite line A): 1.26 µM (active) | Potency ([2]; parasite line B): 5.62 µM (active) | Potency (3D7): 3.98 µM (active) | Potency (7G8): 3.16 µM (active) | Potency (AA1029): 3.16 µM (active) | Potency (AS120): 1 µM (active) | Potency (ATS189): 3.55 µM (active) | Potency (ATS95): 3.55 µM (active) | Potency (C2A): 10 µM (active) | Potency (CP185): 0.501 µM (active) | Potency (CP191): 1 µM (active) | Potency (CP192): 9.53 µM (active) | Potency (CP194): 12 µM (active) | Potency (CP201): 12 µM (active)

O=S(=O)(O)c1ccc2nc(-c3ccccc3)[nH]c2c1
activity, negative = inhibition ([2]; parasite line A): 7.74% (inactive) | activity, negative = inhibition ([2]; parasite line B): 3.12% (inactive) | Potency (3D7): inactive | Potency (7G8): inactive | Potency (AA1029): inactive | Potency (AS120): inactive | Potency (ATS189): inactive | Potency (ATS95): inactive | Potency (C2A): inactive | Potency (CP185): inactive | Potency (CP191): inactive | Potency (CP192): inactive | Potency (CP194): inactive | Potency (CP201): inactive | Potency (CP203): inactive

O=C(Nc1ccc(S(=O)(=O)N2CCOCC2)cc1)c1cc(Cl)ccc1NS(=O)(=O)c1ccc(Cl)s1
Z-AUC [1]: 1.19 (inactive) | Z-AUC [1, 8]: 0.998 | Z-AUC ([1]; measured here: PEO4 Z-AUC): 1.36

O=[N+]([O-])c1ccc(O)c2ncccc12
Z-AUC [1]: -0.66 (inactive) | Z-AUC [1, 8]: -0.828 | Z-AUC ([1]; measured here: PEO4 Z-AUC): -1.06 | Potency (3D7): 11.2 µM (active) | Potency (7G8): 11.2 µM (active) | Potency (AS120): 10 µM (active) | Potency (C2A): 12.6 µM (active) | Potency (CP191): 12.6 µM (active)

O=C(Nc1ccc(Cl)cc1)Nc1ccc(Cl)c(Cl)c1
Potency ([2]; parasite line A): 3.16 µM (active) | Potency ([2]; parasite line B): 3.98 µM (active) | Potency (3D7): 5.01 µM (active) | Potency (7G8): 0.501 µM (active) | Potency (AA1029): 5.62 µM (active) | Potency (AS120): 2.24 µM (active) | Potency (ATS189): 3.16 µM (active) | Potency (ATS95): 3.16 µM (active) | Potency (C2A): 3.16 µM (active) | Potency (CP185): 2.51 µM (active) | Potency (CP191): 2.82 µM (active) | Potency (CP192): 9.53 µM (active) | Potency (CP194): 6.01 µM (active) | Potency (CP201): 7.57 µM (active) | Potency (CP203): 4.26 µM (active)

Nc1ccc2cc3ccc(N)cc3nc2c1
Potency (7G8): 2.24 µM (active)
